For part of these data: Entries with a potency or affinity are not part of this list. Activity calls are given as the source filed them.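 How the source made its calls, unless noted: active means primary screen inhibitor hit that blocks the TRPC4 channel at some tested dose, yielding a dose curve; inactive means the rest.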
Key:
[1] = system: TRPC4 beta (transient receptor potential cation channel C4), mouse; test: activators of mouse TRPC4 channel, confirmation, cell-based, Fluo4 calcium, HEK293 TRPC4beta/mu-opioid, duplicates, 10 µM (AID 2426;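 active means fluorescence ratio normalized to control raised more than 50% in primary screen plus both repeat runs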); conditions: Fluo4 calcium fluorescence, at 10 µM; stronger effect = higher value
[2] = system: transient receptor potential cation channel C4 beta (TRPC4), mouse; test: activators of mouse TRPC4 channel, confirmation, cell-based, second round, Fluo4, HEK293 TRPC4beta/mu-opioid, 1 µM (AID 2461;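 active means primary screen active and over 50% activation in each of two duplicate runs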); conditions: Fluo4 calcium fluorescence, at 1 µM; stronger effect = higher value
[3] = system: TRPC4 (transient receptor potential cation channel C4 beta), mouse; test: positive allosteric modulators of mouse TRPC4, confirmation, cell-based, second round, Fluo-4, HEK293 TRPC4beta/mu-opioid, 1 µM (AID 2554;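 active means primary screen hit whose fluorescence ratio, in both repeats, exceeds the weak agonist control mean by 3 SD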); conditions: DAMGO EC20, Fluo-4 calcium flux, at 1 µM; stronger effect = higher value
[4] = system: TRPC4 beta (transient receptor potential cation channel C4), mouse; test: positive allosteric modulators of mouse TRPC4, confirmation, cell-based, Fluo-4, HEK293 TRPC4beta/mu-opioid (AID 2555;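 active means primary screen hit whose calcium fluorescence ratio, in both repeats, exceeds the weak agonist control mean by 3 SD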); conditions: DAMGO EC20, Fluo-4 calcium flux, at 10 µM; stronger effect = higher value
[5] = target: Short transient receptor potential channel 4 (Mus musculus) (UniProt Q9QUQ5); test: inhibitors of mouse TRPC4 channel, confirmation, cell-based, Fluo4, HEK293 TRPC4beta/mu-opioid (AID 2636;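 active means calcium signal cut by more than 3 SD below the full-agonist control yet still positive, in both repeats and the earlier primary screen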); conditions: DAMGO, Fluo4 calcium flux, at 10 µM; stronger effect = higher value
[6] = target: Short transient receptor potential channel 4 (Mus musculus) (UniProt Q9QUQ5); test: inhibitors of mouse TRPC4 channel, confirmation, cell-based, second round, Fluo4, HEK293 TRPC4beta/mu-opioid, 1 µM (AID 2637;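 active means calcium signal ratio cut to more than 3 SD under the fully stimulated control mean yet still positive, in both repeats and the primary screen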;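 on inhibition: percent of integrated ratio relative to wells lacking test compound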); conditions: Fluo4 calcium flux, DAMGO, at 1 µM; stronger effect = higher value
[7] = target: Short transient receptor potential channel 4 (Mus musculus) (UniProt Q9QUQ5); test: mouse TRPC4 channel activators, dose response, cell-based, HEK293 TRPC4/mu-opioid, Fluo-4 calcium (AID 434937;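 active means primary screen activator hit with a dose response curve and TRPC4 channel activation at any tested dose; inactive means no activation, no dose response, or not a primary hit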)
[8] = target: Short transient receptor potential channel 4 (Mus musculus) (UniProt Q9QUQ5); test: TRPC4 positive allosteric modulators, dose response, cell-based, HEK293 TRPC4/mu-opioid, Fluo-4 calcium, EC20 DAMGO (AID 434941;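 active means earlier screen potentiator hit that boosts the TRPC4 ion channel at some dose, with a dose response; inactive means no potentiation, no dose response, or not a prior hit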;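 further: calcium entry triggered by an EC20 dose of DAMGO at the co-expressed mu-opioid receptor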)
[9] = target: Short transient receptor potential channel 4 (Mus musculus) (UniProt Q9QUQ5); test: mouse TRPC4 channel inhibitors, dose response, cell-based, HEK293 TRPC4/mu-opioid, Fluo-4 calcium (AID 434942)
[10] = target: Short transient receptor potential channel 6 (Mus musculus) (UniProt Q61143); test: inhibition of mouse TRPC6 channel, confirmation, selectivity assay for TRPC4 inhibitor project, cell-based, HEK293, membrane potential dye, duplicate (AID 434948;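 active means active in primary screen and both duplicates, each dropping signal beyond three positive-control SD with fluorescence still positive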); conditions: HEK293 TRPC6, membrane potential dye fluorescence, at 10 µM, stimulated with maximal-effect acetylcholine; stronger effect = higher value
[11] = target: Short transient receptor potential channel 6 (Mus musculus) (UniProt Q61143); test: activation of mouse TRPC6 channel, confirmation, selectivity assay for TRPC4 activator project, cell-based, HEK293, membrane potential dye, duplicate (AID 434950;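 active means membrane potential signal rise above negative control mean plus 3 SD in both duplicates, also active in the earlier TRPC4 screen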); conditions: HEK293 TRPC6, membrane potential fluorescence, at 10 µM; stronger effect = higher value
[12] = target: Short transient receptor potential channel 6 (Mus musculus) (UniProt Q61143); test: TRPC6 potentiation by TRPC4 potentiator hits, confirmation, selectivity assay for TRPC4 potentiator project, HEK293 cells, membrane potential dye, duplicate (AID 434952;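 active means compound raising the membrane signal above positive-control mean plus 3 SD in both repeats, and a primary screen hit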); conditions: HEK293 TRPC6, membrane potential dye fluorescence, at 10 µM, maximal acetylcholine added after compound; stronger effect = higher value
[13] = target: Short transient receptor potential channel 4 (Mus musculus) (UniProt Q9QUQ5); test: calcium flux activators in TRPC4/5HT1a cells, counter-screen for TRPC4 activator project, cell-based, second counter screen, HEK293 TRPC4/5HT1a, Fluo-4 (AID 434977;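 active means calcium signal rise above buffer-control mean plus 5 SD in both duplicates, and also a hit in the primary screen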); conditions: Fluo-4 calcium flux, at 10 µM; stronger effect = higher value
[14] = calcium flux inhibitors in TRPC4/5HT1a cells, confirmation, counter-screen for TRPC4 inhibitor project, cell-based, second counter screen, HEK293 TRPC4/5HT1a, Fluo-4 (AID 434978;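 active means primary screen active whose calcium signal fell more than 3 SD beyond the full-serotonin control mean in both duplicate plates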;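 on outcome: serotonin given first at submaximal then at maximal dose after compound preincubation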); conditions: Fluo-4 calcium flux, at 10 µM, serotonin added to trigger calcium flux; stronger effect = higher value
[15] = system: TRPC4 (mouse), co-expressed with 5HT1a in HEK293; test: calcium flux potentiators in TRPC4/5HT1a cells, confirmation, counter-screen for TRPC4 potentiator project, cell-based, second counter screen, HEK293 TRPC4/5HT1a, Fluo-4 (AID 434979;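 active means signal rise over 3 SD above mean of control wells given weak agonist, in both repeats and first screen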); conditions: Fluo-4 calcium flux, at 10 µM, serotonin added at its EC20 dose; stronger effect = higher value
[16] = calcium flux activation in mu-opioid HEK293 cells, confirmation, counter-screen for TRPC4 activator project, cell-based, HEK293 mu-opioid receptor line (AID 449723;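 active means hit in primary screen, with calcium signal over 5 SD above buffer well mean in both duplicates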;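 further: counter screen cells carry the mu-opioid receptor alone and lack TRPC4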); conditions: Fluo-4 calcium fluorescence, at 10 µM; stronger effect = higher value
[17] = calcium flux enhancement in mu-opioid HEK293 cells, confirmation, counter-screen for TRPC4 allosteric potentiator project, cell-based, HEK293 mu-opioid receptor line (AID 449724;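 active means calcium signal rise more than 3 SD above the low-dose agonist control mean, in both duplicate plates and the primary screen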); conditions: Fluo-4 calcium flux, at 10 µM, compound added before EC20 DAMGO stimulus; stronger effect = higher value

Sequence of Short transient receptor potential channel 6 (Mus musculus) (Q61143 whole entry, looked up): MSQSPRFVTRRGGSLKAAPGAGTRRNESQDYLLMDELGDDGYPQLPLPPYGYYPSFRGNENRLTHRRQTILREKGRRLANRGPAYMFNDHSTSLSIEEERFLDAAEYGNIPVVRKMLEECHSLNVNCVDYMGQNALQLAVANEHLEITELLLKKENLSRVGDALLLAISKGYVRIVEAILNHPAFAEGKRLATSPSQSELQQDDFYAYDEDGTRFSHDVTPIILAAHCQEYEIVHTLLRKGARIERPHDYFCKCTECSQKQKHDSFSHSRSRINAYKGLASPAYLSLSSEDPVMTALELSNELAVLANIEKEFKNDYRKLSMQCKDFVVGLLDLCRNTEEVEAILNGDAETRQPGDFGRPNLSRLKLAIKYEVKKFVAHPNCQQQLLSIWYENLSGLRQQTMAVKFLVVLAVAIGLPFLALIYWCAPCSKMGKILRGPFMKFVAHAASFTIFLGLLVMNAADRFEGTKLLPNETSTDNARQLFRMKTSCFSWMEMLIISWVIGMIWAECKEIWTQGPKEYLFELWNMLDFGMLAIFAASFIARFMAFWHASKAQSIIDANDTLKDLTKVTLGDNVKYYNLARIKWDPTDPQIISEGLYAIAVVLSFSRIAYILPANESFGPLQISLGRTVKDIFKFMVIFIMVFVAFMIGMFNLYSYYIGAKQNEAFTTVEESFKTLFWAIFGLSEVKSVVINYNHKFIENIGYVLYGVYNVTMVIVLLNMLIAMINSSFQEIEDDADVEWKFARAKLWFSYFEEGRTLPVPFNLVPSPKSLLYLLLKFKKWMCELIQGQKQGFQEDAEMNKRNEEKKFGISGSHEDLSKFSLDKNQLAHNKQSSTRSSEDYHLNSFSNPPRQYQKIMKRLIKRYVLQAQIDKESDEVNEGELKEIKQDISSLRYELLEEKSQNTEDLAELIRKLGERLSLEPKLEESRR
Sequence of Short transient receptor potential channel 4 (Mus musculus) (Q9QUQ5 whole entry, looked up): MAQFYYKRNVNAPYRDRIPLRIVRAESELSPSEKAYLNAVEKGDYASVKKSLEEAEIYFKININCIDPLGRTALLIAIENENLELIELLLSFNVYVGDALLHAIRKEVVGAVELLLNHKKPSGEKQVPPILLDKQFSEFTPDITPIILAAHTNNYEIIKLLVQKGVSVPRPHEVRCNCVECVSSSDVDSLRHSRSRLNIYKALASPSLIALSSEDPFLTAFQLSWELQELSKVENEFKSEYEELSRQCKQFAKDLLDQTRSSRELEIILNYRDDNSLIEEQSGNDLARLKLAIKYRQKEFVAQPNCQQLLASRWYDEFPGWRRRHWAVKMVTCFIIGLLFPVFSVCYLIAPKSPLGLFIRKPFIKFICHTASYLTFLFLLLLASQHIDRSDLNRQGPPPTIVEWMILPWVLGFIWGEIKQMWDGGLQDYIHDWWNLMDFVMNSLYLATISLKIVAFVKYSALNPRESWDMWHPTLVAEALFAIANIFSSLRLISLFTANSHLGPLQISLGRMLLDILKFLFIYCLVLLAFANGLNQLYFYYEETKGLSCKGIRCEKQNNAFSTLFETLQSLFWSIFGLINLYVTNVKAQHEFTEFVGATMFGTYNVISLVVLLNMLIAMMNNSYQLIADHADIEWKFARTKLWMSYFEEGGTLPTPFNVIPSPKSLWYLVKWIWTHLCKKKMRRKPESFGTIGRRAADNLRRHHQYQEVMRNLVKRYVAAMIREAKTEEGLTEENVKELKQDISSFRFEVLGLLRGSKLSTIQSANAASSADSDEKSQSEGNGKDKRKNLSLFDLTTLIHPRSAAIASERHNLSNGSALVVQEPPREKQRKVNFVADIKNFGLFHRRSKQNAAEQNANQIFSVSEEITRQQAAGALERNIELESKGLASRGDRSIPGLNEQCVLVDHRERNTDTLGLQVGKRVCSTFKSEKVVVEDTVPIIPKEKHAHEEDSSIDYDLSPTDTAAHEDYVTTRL

CN(C)CCCSc1nc(-c2ccccc2)nc2c1CCC2
active: potentiation [3] 8%
inactive: outcome [1] | outcome [2] | outcome [4] | outcome [5] | outcome [6] | outcome [7] | outcome [8] | outcome [9] | outcome [10] | outcome [11] | outcome [12] | outcome [13] | outcome [14] | outcome [15] | outcome [16] | outcome [17]

CCN(CC)CCN(Cc1cc2cc3c(cc2[nH]c1=O)OCCO3)C(=O)NC1CCCCC1
inactive: outcome [1] | outcome [2] | outcome [3] | outcome [4] | outcome [5] | outcome [6] | outcome [7] | outcome [8] | outcome [9] | outcome [10] | outcome [11] | outcome [12] | outcome [13] | outcome [14] | outcome [15] | outcome [16] | outcome [17]

COc1ccccc1OCC(=O)Nc1ccc(Cl)cc1
inactive: outcome [1] | outcome [2] | outcome [3] | outcome [4] | outcome [7] | outcome [8] | outcome [9] | outcome [10] | outcome [11] | outcome [12] | outcome [13] | outcome [14] | outcome [15] | outcome [16] | outcome [17]
active: inhibition [5] 52% | inhibition [6] 41%

COc1cc(S(=O)(=O)N2CCC(N3CCCCC3)CC2)ccc1-n1cnnn1
active: potentiation [3] 12% | potentiation [4] 8% | potentiation [15] 13.4%
inactive: outcome [1] | outcome [2] | outcome [5] | outcome [6] | outcome [7] | outcome [8] | outcome [9] | outcome [10] | outcome [11] | outcome [12] | outcome [13] | outcome [14] | outcome [16] | outcome [17]

Cc1ccnc(NC(=O)COC(=O)C23CC4CC(CC(C4)C2)C3)n1
active: potentiation [4] 128% | potentiation [15] 104%
inactive: outcome [1] | outcome [2] | outcome [3] | outcome [5] | outcome [6] | outcome [7] | outcome [8] | outcome [9] | outcome [10] | outcome [11] | outcome [12] | outcome [13] | outcome [14] | outcome [16] | outcome [17]

CCc1nc2ccccc2n1Cc1ccc(F)cc1
inactive: outcome [1] | outcome [2] | outcome [3] | outcome [4] | outcome [5] | outcome [6] | outcome [7] | outcome [8] | outcome [9] | outcome [10] | outcome [11] | outcome [12] | outcome [13] | outcome [14] | outcome [15] | outcome [16] | outcome [17]

CCN(CC)CCCNC(=S)N1CCN(c2nc3ccccc3n2CC)CC1
active: potentiation [15] 17.1%
inactive: outcome [1] | outcome [2] | outcome [3] | outcome [4] | outcome [5] | outcome [6] | outcome [7] | outcome [8] | outcome [9] | outcome [10] | outcome [11] | outcome [12] | outcome [13] | outcome [14] | outcome [16] | outcome [17]

Cc1ccc(S(=O)(=O)N2CCC(C(=O)OCC(=O)N(C)CC(=O)Nc3ccc(F)cc3)CC2)cc1C
inactive: outcome [1] | outcome [2] | outcome [3] | outcome [4] | outcome [5] | outcome [6] | outcome [7] | outcome [8] | outcome [9] | outcome [10] | outcome [11] | outcome [12] | outcome [13] | outcome [14] | outcome [15] | outcome [16] | outcome [17]

C=CCNC(=S)N1CCN(C2CCCCC2)CC1
inactive: outcome [1] | outcome [2] | outcome [5] | outcome [6] | outcome [7] | outcome [8] | outcome [9] | outcome [10] | outcome [11] | outcome [12] | outcome [13] | outcome [14] | outcome [16] | outcome [17]
active: potentiation [3] 53% | potentiation [4] 36% | potentiation [15] 18.6%

CCn1cc(CN2CCC(n3nccc3NC(=O)CCOc3ccccc3)CC2)c(C)n1
inactive: outcome [1] | outcome [2] | outcome [3] | outcome [4] | outcome [5] | outcome [6] | outcome [7] | outcome [8] | outcome [9] | outcome [10] | outcome [11] | outcome [12] | outcome [13] | outcome [14] | outcome [15] | outcome [16] | outcome [17]

Cn1c(C(=O)N[C@@H](C(=O)O)c2ccccc2)cc2cc(Cl)ccc21
inactive: outcome [1] | outcome [2] | outcome [3] | outcome [4] | outcome [5] | outcome [6] | outcome [7] | outcome [8] | outcome [9] | outcome [10] | outcome [11] | outcome [12] | outcome [13] | outcome [14] | outcome [15] | outcome [16] | outcome [17]

CCN(C(=O)c1cnc(NC(C)C)cc1C(F)(F)F)c1ccc(Cl)cc1Cl
inactive: outcome [1] | outcome [2] | outcome [3] | outcome [4] | outcome [6] | outcome [7] | outcome [8] | outcome [9] | outcome [10] | outcome [11] | outcome [12] | outcome [13] | outcome [15] | outcome [16] | outcome [17]
active: inhibition [5] 91% | inhibition [14] 44.8%

CC(=O)C1=C(O)C(=O)N(Cc2ccco2)C1c1ccc2c(c1)OCO2 (stereo not given)
active: inhibition [5] 94% | inhibition [6] 47%
inactive: outcome [1] | outcome [2] | outcome [3] | outcome [4] | outcome [7] | outcome [8] | outcome [9] | outcome [10] | outcome [11] | outcome [12] | outcome [13] | outcome [14] | outcome [15] | outcome [16] | outcome [17]

Cn1c(=O)n(CCCO)c(=O)c2c1nc1n2CCCN1Cc1ccccc1
inactive: outcome [1] | outcome [2] | outcome [3] | outcome [4] | outcome [7] | outcome [8] | outcome [9] | outcome [10] | outcome [11] | outcome [12] | outcome [13] | outcome [15] | outcome [16] | outcome [17]
active: inhibition [5] 86% | inhibition [6] 46% | inhibition [14] 28.4%

CCC(=O)c1cc2c(C)cc(=O)oc2c(C)c1OC(=O)C(C)C
active: inhibition [5] 85% | inhibition [14] 12.2%
inactive: outcome [1] | outcome [2] | outcome [3] | outcome [4] | outcome [6] | outcome [7] | outcome [8] | outcome [9] | outcome [10] | outcome [11] | outcome [12] | outcome [13] | outcome [15] | outcome [16] | outcome [17]
